Data as given in PubChem BioAssay (NCI).
This is part of a sample that, as a whole, favours compounds with a hit. Of some 83,000 tested, about 20% had one in any assay.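 The test compound was applied at a single concentration to cells in 96-well plates for 48 hours, and percent growth was recorded.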 Calls of active or inactive are those of the source. The calls were made as follows: active = growth percent below 10; inactive = the rest.

Assays:
Assay in all cases: NCI-60 one-dose screen, 48 h (100 = growth as untreated, 0 = no growth, -100 = all killed)
Details in all cases: 10 µM unless noted
DU-145 prostate = tested on: DU-145 prostate
K-562 leukemia = tested on: K-562 leukemia
MALME-3M melanoma = tested on: MALME-3M melanoma
MDA-MB-231 breast = tested on: MDA-MB-231 breast
RXF 393 renal = tested on: RXF 393 renal
SF-268 CNS = tested on: SF-268 CNS
SF-295 CNS = tested on: SF-295 CNS
SF-539 CNS = tested on: SF-539 CNS
UACC-257 melanoma = tested on: UACC-257 melanoma
M14 melanoma = tested on: M14 melanoma

Measured: growth

O=C(Nc1ncc(Cc2ccccc2Cl)s1)c1ccc2c(c1)OCCO2
active: DU-145 prostate 9.81% | K-562 leukemia 8.27% | RXF 393 renal 9.52% | SF-539 CNS -8.75%
inactive: MALME-3M melanoma 56.6% | MDA-MB-231 breast 23.5% | SF-268 CNS 41.2% | SF-295 CNS 11.7% | UACC-257 melanoma 53.1% | M14 melanoma 10.3%

CCOC(=O)C1=C(C)N(C)C(=O)N(C)C1c1ccccc1 (stereo not given)
inactive: DU-145 prostate 107% | K-562 leukemia 82.2% | MALME-3M melanoma 87.2% | MDA-MB-231 breast 97.3% | RXF 393 renal 105% | SF-268 CNS 108% | SF-295 CNS 90.6% | SF-539 CNS 91.4% | UACC-257 melanoma 92.5% | M14 melanoma 94.2%

C=C(c1ccc(OC)c(/C=C/C(=O)c2cc(OC)c(OC)c(OC)c2)c1)c1cc(OC)c(OC)c(OC)c1
inactive: DU-145 prostate 15.6% | K-562 leukemia 12.7% | MDA-MB-231 breast 30.4% | SF-268 CNS 21.7% | SF-295 CNS 30.5%
active: MALME-3M melanoma -6.73% | RXF 393 renal -68.5% | SF-539 CNS -84.7% | UACC-257 melanoma 2.85% | M14 melanoma 4.85%

CCCCCCCCNc1ncnc2c1ncn2Cc1nnc2c3ccccc3c(Cl)nn12
inactive: DU-145 prostate 49% | K-562 leukemia 14.8% | MALME-3M melanoma 69.9% | MDA-MB-231 breast 55.4% | RXF 393 renal 36.1% | SF-268 CNS 35.5% | SF-295 CNS 61.8% | SF-539 CNS 49.9% | UACC-257 melanoma 46.9% | M14 melanoma 34.5%

Cc1cc(C)n(C(=O)CSc2nc3sc4c(c3c(=O)n2-c2ccccc2)CCCCC4)n1
inactive: DU-145 prostate 106% | K-562 leukemia 97.1% | MALME-3M melanoma 107% | MDA-MB-231 breast 108% | RXF 393 renal 99.9% | SF-268 CNS 104% | SF-295 CNS 101% | SF-539 CNS 105% | UACC-257 melanoma 96.7% | M14 melanoma 113%

CC(C)CCc1nc2ccc(NCc3ccc(OCCN4CCC(C)CC4)cc3)cc2[nH]1
inactive: DU-145 prostate 89.4% | K-562 leukemia 20.4% | MALME-3M melanoma 32% | MDA-MB-231 breast 59.8% | RXF 393 renal 61.6% | SF-268 CNS 79.9% | SF-295 CNS 90.4% | SF-539 CNS 58% | UACC-257 melanoma 96.3% | M14 melanoma 33.2%

COc1cccc2cc(N(C)c3ncnc4ccccc34)ccc12
active: K-562 leukemia 9.92% | SF-539 CNS -28.5%
inactive: DU-145 prostate 10.3% | MALME-3M melanoma 39.4% | MDA-MB-231 breast 31.3% | RXF 393 renal 25.9% | SF-268 CNS 30.2% | SF-295 CNS 11% | UACC-257 melanoma 25.3% | M14 melanoma 14.3%

Cc1ccc(Nc2nc(N)nc(N)c2N=O)cc1Cl
inactive: DU-145 prostate 73.7% | K-562 leukemia 69.9% | MALME-3M melanoma 82.2% | MDA-MB-231 breast 95.6% | RXF 393 renal 91.8% | SF-268 CNS 65.6% | SF-295 CNS 105% | SF-539 CNS 82% | UACC-257 melanoma 92.2% | M14 melanoma 88.4%

O=C(Nc1ccccc1CNc1nc(Nc2ccc(OCCN3CCCC3)cc2)ncc1Cl)NC1CCCCC1
inactive: DU-145 prostate 82.8% | MALME-3M melanoma 67.7% | MDA-MB-231 breast 69.7% | RXF 393 renal 56.8% | SF-268 CNS 73.1% | SF-295 CNS 82% | SF-539 CNS 84.3% | UACC-257 melanoma 78.3% | M14 melanoma 31.1%
active: K-562 leukemia 6.79%

CCCCC1=C(Br)C(=O)c2ncccc2C1=O
inactive: DU-145 prostate 103% | K-562 leukemia 30.2% | MALME-3M melanoma 101% | MDA-MB-231 breast 77.6% | RXF 393 renal 98.3% | SF-268 CNS 95.5% | SF-295 CNS 106% | SF-539 CNS 94.5% | UACC-257 melanoma 92.6% | M14 melanoma 98.2%

FC(F)(F)c1cccc(-c2nnn(Cc3cc(-c4cccc(Cl)c4)no3)n2)c1
inactive: DU-145 prostate 113% | K-562 leukemia 113% | MALME-3M melanoma 97.5% | MDA-MB-231 breast 117% | RXF 393 renal 109% | SF-268 CNS 99.1% | SF-295 CNS 111% | SF-539 CNS 102% | UACC-257 melanoma 96.3% | M14 melanoma 101%

Cc1oc2ccc(O)c(CN3CCCCCC3)c2c1C(=O)Nc1ccc(C(F)(F)F)cc1
inactive: DU-145 prostate 64.8% | K-562 leukemia 29.6% | MALME-3M melanoma 49.9% | MDA-MB-231 breast 49% | RXF 393 renal 50.4% | SF-268 CNS 75.4% | SF-295 CNS 48.8% | SF-539 CNS 61.2% | UACC-257 melanoma 82% | M14 melanoma 58.1%

COc1cccc(C2C3=C(COC3=O)N(CCO)c3cc4c(cc32)OCCO4)c1 (stereo not given)
inactive: MALME-3M melanoma 69.6% | RXF 393 renal 11.2% | SF-268 CNS 23.8% | UACC-257 melanoma 53.6%
active: DU-145 prostate -38.9% | K-562 leukemia 6.5% | MDA-MB-231 breast 8.33% | SF-295 CNS -5.81% | SF-539 CNS -23.1% | M14 melanoma -11.7%
